This passage reports binding signal results from PMC9911399, “Two distinct binding modes provide the RNA-binding protein RbFox with extraordinary sequence specificity”.

B1: CUACGGU (DNA:RNA)
RNA: GGGAGACCGGAAUUCAGAUUGUCCCUACGGUUUAAAUCCCGUCGUAGCCACCA
DNA 1: CAATCTGAATTCCGGTCTCCC
DNA 2: TGGTGGCTACGACGGGATT
B2: CUCUAUU (DNA:RNA)
RNA: B1 RNA with A27C, C28U, G29A, G30U
DNA 1: CAATCTGAATTCCGGTCTCCC
DNA 2: TGGTGGCTACGACGGGATT
B3: UGCCUAC (DNA:RNA)
RNA: B1 RNA with C25U, U26G, A27C, G29U, G30A, U31C
DNA 1: CAATCTGAATTCCGGTCTCCC
DNA 2: TGGTGGCTACGACGGGATT
B4: GGCUUCC (DNA:RNA)
RNA: GGGAGACCGGAAUUCAGAUUGUCCGGCUUCCUUAAAUCCCGUCGUAGCCACCA
DNA 1: CAATCTGAATTCCGGTCTCCC
DNA 2: TGGTGGCTACGACGGGATT
B5: AAAUCUA (DNA:RNA)
RNA: B1 RNA with C25A, U26A, C28U, G29C, G30U, U31A
DNA 1: CAATCTGAATTCCGGTCTCCC
DNA 2: TGGTGGCTACGACGGGATT
B6: ACCACCC (DNA:RNA)
RNA: B4 RNA with G25A, G26C, U28A, U29C
DNA 1: CAATCTGAATTCCGGTCTCCC
DNA 2: TGGTGGCTACGACGGGATT
B7: UCUGUUU (DNA:RNA)
RNA: B1 RNA with C25U, U26C, A27U, C28G, G29U, G30U
DNA 1: CAATCTGAATTCCGGTCTCCC
DNA 2: TGGTGGCTACGACGGGATT
B8: CGUCGUG (DNA:RNA)
RNA: B1 RNA with U26G, A27U, G30U, U31G
DNA 1: CAATCTGAATTCCGGTCTCCC
DNA 2: TGGTGGCTACGACGGGATT
B9: UGCACGG (DNA:RNA)
RNA: B4 RNA with G25U, U28A, U29C, C30G, C31G
DNA 1: CAATCTGAATTCCGGTCTCCC
DNA 2: TGGTGGCTACGACGGGATT
B10: UGCACCG (DNA:RNA)
RNA: B4 RNA with G25U, U28A, U29C, C31G
DNA 1: CAATCTGAATTCCGGTCTCCC
DNA 2: TGGTGGCTACGACGGGATT
B11: UGCACGA (DNA:RNA)
RNA: B4 RNA with G25U, U28A, U29C, C30G, C31A
DNA 1: CAATCTGAATTCCGGTCTCCC
DNA 2: TGGTGGCTACGACGGGATT
B12: CUGCACC (DNA:RNA)
RNA: B1 RNA with A27G, G29A, G30C, U31C
DNA 1: CAATCTGAATTCCGGTCTCCC
DNA 2: TGGTGGCTACGACGGGATT
B13: UGCACCA (DNA:RNA)
RNA: B4 RNA with G25U, U28A, U29C, C31A
DNA 1: CAATCTGAATTCCGGTCTCCC
DNA 2: TGGTGGCTACGACGGGATT
B14: UGCCACG (DNA:RNA)
RNA: B4 RNA with G25U, U28C, U29A, C31G
DNA 1: CAATCTGAATTCCGGTCTCCC
DNA 2: TGGTGGCTACGACGGGATT
B15: UGCACGU (DNA:RNA)
RNA: B1 RNA with C25U, U26G, A27C, C28A, G29C
DNA 1: CAATCTGAATTCCGGTCTCCC
DNA 2: TGGTGGCTACGACGGGATT
B16: CUGCACG (DNA:RNA)
RNA: B1 RNA with A27G, G29A, G30C, U31G
DNA 1: CAATCTGAATTCCGGTCTCCC
DNA 2: TGGTGGCTACGACGGGATT
B17: CCUGCAC (DNA:RNA)
RNA: B1 RNA with U26C, A27U, C28G, G29C, G30A, U31C
DNA 1: CAATCTGAATTCCGGTCTCCC
DNA 2: TGGTGGCTACGACGGGATT
B18: GUCUGGU (DNA:RNA)
RNA: B1 RNA with C25G, A27C, C28U
DNA 1: CAATCTGAATTCCGGTCTCCC
DNA 2: TGGTGGCTACGACGGGATT
B19: AAACGGC (DNA:RNA)
RNA: B1 RNA with C25A, U26A, U31C
DNA 1: CAATCTGAATTCCGGTCTCCC
DNA 2: TGGTGGCTACGACGGGATT
B20: UCAUAGC (DNA:RNA)
RNA: B1 RNA with C25U, U26C, C28U, G29A, U31C
DNA 1: CAATCTGAATTCCGGTCTCCC
DNA 2: TGGTGGCTACGACGGGATT
B21: ACGGCGA (DNA:RNA)
RNA: B1 RNA with C25A, U26C, A27G, C28G, G29C, U31A
DNA 1: CAATCTGAATTCCGGTCTCCC
DNA 2: TGGTGGCTACGACGGGATT
B22: CUUUAUC (DNA:RNA)
RNA: B1 RNA with A27U, C28U, G29A, G30U, U31C
DNA 1: CAATCTGAATTCCGGTCTCCC
DNA 2: TGGTGGCTACGACGGGATT
B23: AAGCCUG (DNA:RNA)
RNA: B1 RNA with C25A, U26A, A27G, G29C, G30U, U31G
DNA 1: CAATCTGAATTCCGGTCTCCC
DNA 2: TGGTGGCTACGACGGGATT
B24: CAGGCUA (DNA:RNA)
RNA: B1 RNA with U26A, A27G, C28G, G29C, G30U, U31A
DNA 1: CAATCTGAATTCCGGTCTCCC
DNA 2: TGGTGGCTACGACGGGATT
B25: ACACAAA (DNA:RNA)
RNA: B1 RNA with C25A, U26C, G29A, G30A, U31A
DNA 1: CAATCTGAATTCCGGTCTCCC
DNA 2: TGGTGGCTACGACGGGATT
B26: GGUUCUG (DNA:RNA)
RNA: B4 RNA with C27U, U29C, C30U, C31G
DNA 1: CAATCTGAATTCCGGTCTCCC
DNA 2: TGGTGGCTACGACGGGATT
B27: UGGCGUG (DNA:RNA)
RNA: B1 RNA with C25U, U26G, A27G, G30U, U31G
DNA 1: CAATCTGAATTCCGGTCTCCC
DNA 2: TGGTGGCTACGACGGGATT
B28: ACCAUGC (DNA:RNA)
RNA: B4 RNA with G25A, G26C, U28A, C30G
DNA 1: CAATCTGAATTCCGGTCTCCC
DNA 2: TGGTGGCTACGACGGGATT
B29: AGCAUGC (DNA:RNA)
RNA: B4 RNA with G25A, U28A, C30G
DNA 1: CAATCTGAATTCCGGTCTCCC
DNA 2: TGGTGGCTACGACGGGATT
B30: ACCAGCA (DNA:RNA)
RNA: B4 RNA with G25A, G26C, U28A, U29G, C31A
DNA 1: CAATCTGAATTCCGGTCTCCC
DNA 2: TGGTGGCTACGACGGGATT
B31: CAGCAUA (DNA:RNA)
RNA: B1 RNA with U26A, A27G, G29A, G30U, U31A
DNA 1: CAATCTGAATTCCGGTCTCCC
DNA 2: TGGTGGCTACGACGGGATT
B32: AGCCUGC (DNA:RNA)
RNA: B4 RNA with G25A, U28C, C30G
DNA 1: CAATCTGAATTCCGGTCTCCC
DNA 2: TGGTGGCTACGACGGGATT
B33: AUGCUGC (DNA:RNA)
RNA: B1 RNA with C25A, A27G, G29U, U31C
DNA 1: CAATCTGAATTCCGGTCTCCC
DNA 2: TGGTGGCTACGACGGGATT
B34: AGCAUAA (DNA:RNA)
RNA: B4 RNA with G25A, U28A, C30A, C31A
DNA 1: CAATCTGAATTCCGGTCTCCC
DNA 2: TGGTGGCTACGACGGGATT
B35: AUGCUUG (DNA:RNA)
RNA: B1 RNA with C25A, A27G, G29U, G30U, U31G
DNA 1: CAATCTGAATTCCGGTCTCCC
DNA 2: TGGTGGCTACGACGGGATT
B36: AGCCAGC (DNA:RNA)
RNA: B4 RNA with G25A, U28C, U29A, C30G
DNA 1: CAATCTGAATTCCGGTCTCCC
DNA 2: TGGTGGCTACGACGGGATT
B37: AGCAUGA (DNA:RNA)
RNA: B4 RNA with G25A, U28A, C30G, C31A
DNA 1: CAATCTGAATTCCGGTCTCCC
DNA 2: TGGTGGCTACGACGGGATT
B38: CAGCAUG (DNA:RNA)
RNA: B1 RNA with U26A, A27G, G29A, G30U, U31G
DNA 1: CAATCTGAATTCCGGTCTCCC
DNA 2: TGGTGGCTACGACGGGATT
B39: CAGCAUC (DNA:RNA)
RNA: B1 RNA with U26A, A27G, G29A, G30U, U31C
DNA 1: CAATCTGAATTCCGGTCTCCC
DNA 2: TGGTGGCTACGACGGGATT

Substitutions are numbered along the chain they refer to; changes in the protein carry UniProt numbers. Whole data set: some 16,000 sequences, median “ka relative to ugcaugu” near 0.096, cut for the highest 2% near 0.35. Only a selection was taken, and the highest values are over-represented in it overall.

For the assay, the target named is T1, RBFOX1 RRM RbFoxmut (Fox-RRM*) (Homo sapiens, UniProt Q9NWB1 109-208, R118D;E147R;N151S;E152T).
T1 sequence: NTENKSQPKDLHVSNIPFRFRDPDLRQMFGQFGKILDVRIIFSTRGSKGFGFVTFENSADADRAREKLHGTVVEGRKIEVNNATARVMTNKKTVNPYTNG
The assay can be described thus: EMSA; HiTS-Eq, 1 nM pool, 10 min; buffer printed only for the single-RNA assays: 10 mM Tris pH 7.5, 150 mM NaCl, 3.4 mM EDTA, 0.001% NP-40, 30 C. The following applies: tags: His6 N-terminal (pET28a); label: 5' 32P. Put shortly:
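Purified RbFox RRM, wild type or mutant, was incubated for 10 min in 50 µL with 1 nM of a 5′-radiolabelled RNA pool carrying 7 randomized nucleotides, whose flanks were annealed to DNA oligonucleotides, over a series of increasing protein concentrations. Unbound RNA was resolved on 8% native PAGE, cut out, reverse-transcribed, barcoded by PCR and sequenced on an Illumina HiSeq 2500. Relative association constants were derived from changes in read counts for each RNA species versus the control reaction and normalised to the cognate motif.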
A general note: In EMSA bound probe runs differently from free probe, usually more slowly.
Regarding B1, the binding signal is 0.0878 KA relative to UGCAUGU.

With B2, the binding signal was 0.107 KA relative to UGCAUGU.

Turning to B3, the binding signal was 0.105 KA relative to UGCAUGU.

Consider B4, for which the binding signal is 0.142 KA relative to UGCAUGU.

Consider B5, for which the binding signal was 0.088 KA relative to UGCAUGU.

On to B6, for which the binding signal was 0.0531 KA relative to UGCAUGU.

As for B7, the binding signal is 0.0825 KA relative to UGCAUGU.

As for B8, the binding signal is 0.156 KA relative to UGCAUGU.

Turning to B9, the binding signal is 0.308 KA relative to UGCAUGU.

In the case of B10, the binding signal was 0.223 KA relative to UGCAUGU.

Consider B11, for which the binding signal was 0.368 KA relative to UGCAUGU.

Regarding B12, the binding signal is 0.141 KA relative to UGCAUGU.

With B13, the binding signal was 0.158 KA relative to UGCAUGU.

In the case of B14, the binding signal was 0.158 KA relative to UGCAUGU.

On to B15, for which the binding signal was 0.362 KA relative to UGCAUGU.

Consider B16, for which the binding signal is 0.626 KA relative to UGCAUGU.

As for B17, the binding signal is 0.09 KA relative to UGCAUGU.

Turning to B18, the binding signal is 0.192 KA relative to UGCAUGU.

As to B19, the binding signal is 0.085 KA relative to UGCAUGU.

For B20, the binding signal was 0.116 KA relative to UGCAUGU.

For B21, the binding signal was 0.1 KA relative to UGCAUGU.

For the molecule B22, the binding signal was 0.0598 KA relative to UGCAUGU.

Regarding B23, the binding signal was 0.0848 KA relative to UGCAUGU.

Consider B24, for which the binding signal was 0.0916 KA relative to UGCAUGU.

Consider B25, for which the binding signal is 0.0812 KA relative to UGCAUGU.

B26: the binding signal is 0.208 KA relative to UGCAUGU.

As to B27, the binding signal was 0.321 KA relative to UGCAUGU.

For B28, the binding signal was 0.0949 KA relative to UGCAUGU.

As to B29, the binding signal was 0.495 KA relative to UGCAUGU.

As to B30, the binding signal was 0.121 KA relative to UGCAUGU.

For the molecule B31, the binding signal is 0.137 KA relative to UGCAUGU.

For the molecule B32, the binding signal is 0.0804 KA relative to UGCAUGU.

As to B33, the binding signal was 0.126 KA relative to UGCAUGU.

For the molecule B34, the binding signal was 0.0973 KA relative to UGCAUGU.

With B35, the binding signal is 0.361 KA relative to UGCAUGU.

Regarding B36, the binding signal is 0.0776 KA relative to UGCAUGU.

On to B37, for which the binding signal was 0.524 KA relative to UGCAUGU.

For the molecule B38, the binding signal is 0.965 KA relative to UGCAUGU.

Consider B39, for which the binding signal is 0.307 KA relative to UGCAUGU.
